Measurements from PubChem BioAssay AID977607 (Broad Institute, 2014).
Hit rate of the full screen: of about 1,500 compounds, about 460 (31%) were called active. Inconclusive results (about 1%) are left out.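 How the source made its calls: active means curve reaches 40% activation over neutral controls at an AC40 no higher than the top valid tested concentration; inconclusive means no clear call, values can overlap the other calls; inactive means signal moving opposite to the expected increase, and the rest.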 Only a sample is shown. Results with a measured potency or affinity are listed apart.

assay: activators of glucose-dependent insulin secretion, dose response, cell-based, INS-1E, Gaussia luciferase, luminescence, cherry-pick, set 2 (AID 977607); conditions: INS-1E GLuc insulin secretion reporter, 2-3 h, stronger effect = higher value; at 35 µM, 100% = signal doubled over neutral wells unless noted;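 further: 0% = median of the plate neutral control wells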

Max activation, inactive:
CCOC(=O)c1c(N)c(C#N)c2n1CCCC2 -17% [at 0.0016 µM, 100% = signal doubled over neutral wells], O=C(O)c1c(NC(=O)N2CCOCC2)sc2c1CCCC2 -10.1% [at 0.0016 µM, 100% = signal doubled over neutral wells], CCOc1ccc(C(=O)NCC(=O)OCCN2C(=O)c3ccccc3C2=O)cc1OCC -25.4% [at 0.135 µM, 100% = signal doubled over neutral wells], O=S(=O)(NCC1CCCO1)c1ccc(Cl)nc1 (stereo not drawn) -19.6% [at 3.8 µM, 100% = signal doubled over neutral wells], CCCCNC(=O)C1(C)CCN1C(=O)c1cc2ccccc2s1 (stereo not drawn) -22.6% [at 3.8 µM, 100% = signal doubled over neutral wells], Cc1noc(C)c1S(=O)(=O)NC(=O)C1(C)CCN1C(=O)C1(c2ccc(Cl)cc2)CCC1 (stereo not drawn) -18.9% [at 0.135 µM, 100% = signal doubled over neutral wells], CC1(C(=O)N2CCCCC2)CCN1C(=O)C1(c2ccccc2)CC1 (stereo not drawn) -16.5% [at 0.046 µM, 100% = signal doubled over neutral wells], CCSc1ncnc2c(C#N)c3n(c12)CCCCC3 -11.2% [at 0.005 µM, 100% = signal doubled over neutral wells], Cc1cc(=O)[nH]c2c1c(C)nn2C1CCCC1 -15.7% [at 1.2 µM, 100% = signal doubled over neutral wells], CCCCOc1ccc(-c2nnn(CC(=O)c3c[nH]c4ccccc34)n2)cc1 -22.5%, CCN1CCN(c2ccc(S(=O)(=O)N3CCCCC3)cc2NC(=O)c2cc3ccccc3o2)CC1 -44.3%, Cc1cccc(C)c1NC(=O)C1c2ccccc2Oc2ccccc21 22.9%, CCCCOC(=O)c1cc(-c2ccc(/C=N/n3cnnc3)o2)ccc1Cl 9.8% [at 1.2 µM, 100% = signal doubled over neutral wells], O=C(CNC(=O)c1ccco1)N/N=C/c1ccc(C(=O)O)cc1 52.9% [at 11 µM, 100% = signal doubled over neutral wells], O=C(CCN1CCOCC1)c1ccc(N2CCCCC2)cc1 -35% [at 3.8 µM, 100% = signal doubled over neutral wells], CC(=O)NC1C(=O)N(CCN2CCOCC2)c2ccc(Br)cc21 (stereo not drawn) -15.1% [at 3.8 µM, 100% = signal doubled over neutral wells], CC(C)Oc1ccc(C(=O)CCN2CCOCC2)cc1 -16%, O=C(c1ccc2c(c1)OCO2)N1CCc2ccccc2C1 14.5%, CC1(c2ccc(OC(F)F)cc2)NC(=O)N(CC(=O)Nc2cccc(S(N)(=O)=O)c2)C1=O (stereo not drawn) -16.7%, C=CCN(CC=C)S(=O)(=O)c1ccc(C(=O)Nc2sc3c(c2C(N)=O)CCCCC3)cc1 -33.8% [at 3.8 µM, 100% = signal doubled over neutral wells], C[C@H](O)[C@@H]1CN2CCc3ccc(-c4ccc5c(c4)OCO5)cc3[C@@H]2C[C@@H]1N(C)C(=O)c1cccc(Cl)c1 18.9% [at 0.42 µM, 100% = signal doubled over neutral wells], CC(C(=O)N1CCC(C(N)=O)CC1)N(c1ccc(Oc2ccccc2)cc1)S(C)(=O)=O (stereo not drawn) 28.2% [at 0.42 µM, 100% = signal doubled over neutral wells], COc1ccc(CCNC(=O)CCc2ccccc2O)cc1OC -17.8% [at 0.005 µM, 100% = signal doubled over neutral wells], COc1ccc(CCNC(=O)CCc2ccccc2)cc1OC -19.6% [at 0.42 µM, 100% = signal doubled over neutral wells], CC(=O)NCCNC(=O)CNC(=O)c1ccc(Cl)cc1 -16.4% [at 0.0016 µM, 100% = signal doubled over neutral wells], CCNc1nc(NC(C)CC)nc(ON=C(C)C)n1 (stereo not drawn) 31.8%, COCCN(CCOC)Cc1cc(=O)oc2cc(C)c(C)cc12 -22.4% [at 0.046 µM, 100% = signal doubled over neutral wells], COc1cccc2cc(-c3cc(=O)oc4cc(C)c(O)cc34)oc12 15.9% [at 3.8 µM, 100% = signal doubled over neutral wells], O=C(NCCN1CCN(C(=O)c2ccccc2Cl)CC1)C(=O)NCc1ccccc1 23.3% [at 0.005 µM, 100% = signal doubled over neutral wells], CC(O)c1nc2ccc(Cc3ccc4nc(C(C)O)[nH]c4c3)cc2[nH]1 (stereo not drawn) -15% [at 0.0016 µM, 100% = signal doubled over neutral wells], CCNc1nc(NC(C)C)nc(N(C)C#N)n1 18.9%, COc1ccc(/C=N/NC(=O)c2cc(-c3ccc4c(c3)OCO4)n[nH]2)cc1OC 26.5% [at 3.8 µM, 100% = signal doubled over neutral wells], O=C(NN=C1CCCC1)c1cc(-c2ccccc2)n[nH]1 -11.9% [at 1.2 µM, 100% = signal doubled over neutral wells]
